Structures can show the parent of a compound that is named as a salt.
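Further: active when median AUC fell below 0.1.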

This assay relates to S. enterica typhimurium tolC KO. As to the kind of experiment: growth AUC normalised to DMSO control (median) (fraction of control); higher = less growth inhibition, active = hit call of the paper. To be noted: 20 µM. The procedure, abridged: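 Strains were passaged twice overnight without oxygen, then grown in mGAM in 96-well plates with each approved-drug library compound at 20 μM and 1% DMSO, starting at OD578 0.01. OD578 was read hourly for 24 h inside an anaerobic incubator. Curves were truncated at entry into stationary phase, and the trapezoidal-rule area under the curve was normalised to same-plate vehicle wells. The value is the median across three biological replicates.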
`Cc1cc2c(cc1S(N)(=O)=O)S(=O)(=O)CCC2` [Meticrane]: the “growth AUC normalised to DMSO control” value was 1.01 (inactive).
Consider `CCCC(CCC)C(=O)O` [Valproic acid], for which the “growth AUC normalised to DMSO control” value was 1.01 (inactive).
Regarding `CNCCC(Oc1ccc(C(F)(F)F)cc1)c1ccccc1` (stereo not given) [Fluoxetine hydrochloride], the “growth AUC normalised to DMSO control” value is 0.934 (inactive).
Regarding `Cc1nnc(SCC2=C(C(=O)O)N3C(=O)[C@@H](NC(=O)Cn4cnnn4)[C@H]3SC2)s1` [Cefazolin sodium salt], the “growth AUC normalised to DMSO control” value is 0.00476 (active).
For the compound `Clc1cc(Cl)c(OCC#CI)cc1Cl` [Haloprogin], the “growth AUC normalised to DMSO control” value is 0.993 (inactive).
Consider `O=C(O)/C=C/c1ccc(Cn2ccnc2)cc1` [Ozagrel hydrochloride], for which the “growth AUC normalised to DMSO control” value was 1 (inactive).
As to `CC(=O)OCC(=O)NCCCOc1cccc(CN2CCCCC2)c1` [Roxatidine acetate hydrochloride], the “growth AUC normalised to DMSO control” value is 0.986 (inactive).
Consider `O=C(O)CNC(=O)C(CS)Cc1ccccc1` (stereo not given) [Thiorphan], for which the “growth AUC normalised to DMSO control” value is 0.995 (inactive).
As to `CCCCOC(=O)c1ccc(O)cc1` [Butylparaben], the “growth AUC normalised to DMSO control” value is 0.953 (inactive).
`Cc1ccc(S(=O)(=O)NC(=O)NN2CCCCCC2)cc1` [Tolazamide]: the “growth AUC normalised to DMSO control” value was 0.999 (inactive).
Consider `COc1cc2nc(N3CCN(C(=O)C4COc5ccccc5O4)CC3)nc(N)c2cc1OC` (stereo not given) [Doxazosin mesylate], for which the “growth AUC normalised to DMSO control” value is 0.952 (inactive).
With `CC(Oc1ccccc1)C(=O)N[C@@H]1C(=O)N2[C@@H]1SC(C)(C)[C@@H]2C(=O)O` (stereo not given in full) [Phenethicillin potassium salt], the “growth AUC normalised to DMSO control” value is 0.00227 (active).
For `Nc1ccccc1S(N)(=O)=O` [o-Sulfanilamide], the “growth AUC normalised to DMSO control” value was 1 (inactive).
As to `COc1ccc2[nH]c([S+]([O-])Cc3ncc(C)c(OC)c3C)nc2c1` (stereo not given) [Omeprazole], the “growth AUC normalised to DMSO control” value is 0.952 (inactive).
For the compound `CC(=O)Oc1ccccc1C(=O)Oc1ccccc1C(=O)O` [Acetylsalicylsalicylic acid], the “growth AUC normalised to DMSO control” value was 0.997 (inactive).
For `NCCCC(O)(P(=O)(O)O)P(=O)(O)O` [Alendronate sodium], the “growth AUC normalised to DMSO control” value was 0.99 (inactive).
For the compound `O=C1Nc2ccc(Cl)cc2[C@@](C#CC2CC2)(C(F)(F)F)O1` [Efavirenz], the “growth AUC normalised to DMSO control” value was 0.261 (inactive).
For the compound `CC(=O)O[C@]1(C(C)=O)CC[C@H]2[C@@H]3C=C(Cl)C4=CC(=O)[C@@H]5C[C@@H]5[C@]4(C)[C@H]3CC[C@@]21C` [Cyproterone acetate], the “growth AUC normalised to DMSO control” value is 0.953 (inactive).
In the case of `COc1ccc(C(=O)NCc2ccc(OCCN(C)C)cc2)cc1OC` [Itopride], the “growth AUC normalised to DMSO control” value was 1 (inactive).
Regarding `O=C(c1ccc(F)cc1)C1CCN(CCn2c(=O)[nH]c3ccccc3c2=O)CC1` [Ketanserin tartrate hydrate], the “growth AUC normalised to DMSO control” value is 0.997 (inactive).
Take `C[C@]12C[C@H](O)[C@H]3[C@@H](CCC4=CC(=O)CC[C@@]43C)[C@@H]1CC[C@@H]2C(=O)CO` [Corticosterone]: the “growth AUC normalised to DMSO control” value is 1 (inactive).
For the compound `C[N+](C)(CCOc1ccccc1)Cc1ccccc1.O=C([O-])c1cc2ccccc2cc1O` [Bephenium hydroxynaphthoate], the “growth AUC normalised to DMSO control” value is 0.977 (inactive).
Next, `Cc1cnc(C(=O)O)c[n+]1[O-]` [Acipimox]: 0.992 (inactive); `COc1ccc2c(c1)c(CC(=O)OCC(=O)O)c(C)n2C(=O)c1ccc(Cl)cc1` [Acemetacin]: 0.969 (inactive); `CN(C)CCC[C@@]1(c2ccc(F)cc2)OCc2cc(C#N)ccc21` [Escitalopram oxalate]: 0.982 (inactive).
As for `CNCCCC12CCC(c3ccccc31)c1ccccc12` [Maprotiline hydrochloride], the “growth AUC normalised to DMSO control” value is 0.982 (inactive).
In the case of `CCN(CC)CCOC(=O)C1(C2CCCCC2)CCCCC1` [Dicyclomine hydrochloride], the “growth AUC normalised to DMSO control” value was 0.933 (inactive).
In the case of `CNCC(O)c1ccc(OC(=O)C(C)(C)C)c(OC(=O)C(C)(C)C)c1` (stereo not given) [Dipivefrin hydrochloride], the “growth AUC normalised to DMSO control” value was 0.953 (inactive).
As to `Cc1ncc([N+](=O)[O-])n1CC(C)O` (stereo not given) [Secnidazole], the “growth AUC normalised to DMSO control” value is 1 (inactive).
As for `COc1cc(OC)c(C(=O)CCCN2CCCC2)c(OC)c1` [Buflomedil hydrochloride], the “growth AUC normalised to DMSO control” value is 1 (inactive).
On to `Cc1cc(NC(=O)C2=C(O)c3ccccc3S(=O)(=O)N2C)no1` [Isoxicam], for which the “growth AUC normalised to DMSO control” value is 0.993 (inactive).
On to `CCN(CC)CCNC(=O)c1cc(Br)c(N)cc1OC` [Bromopride], for which the “growth AUC normalised to DMSO control” value is 1.01 (inactive).
Regarding `NCCCC[C@H](N[C@@H](CCc1ccccc1)C(=O)O)C(=O)N1CCC[C@H]1C(=O)O` [Lisinopril], the “growth AUC normalised to DMSO control” value was 0.997 (inactive).
On to `COCCCC/C(=N\OCCN)c1ccc(C(F)(F)F)cc1` [Fluvoxamine maleate], for which the “growth AUC normalised to DMSO control” value was 0.957 (inactive).
Turning to `CCN(CC)C(=O)N1CCN(C)CC1` [Diethylcarbamazine citrate], the “growth AUC normalised to DMSO control” value is 0.995 (inactive).
In the case of `C[C@@H]1[C@H](O)[C@@H](C)/C=C/C=C/C=C/C=C/C=C/C=C/C=C/[C@H](O[C@@H]2O[C@H](C)[C@@H](O)[C@H](N)[C@@H]2O)C[C@@H]2O[C@](O)(C[C@@H](O)C[C@@H](O)[C@H](O)CC[C@@H](O)C[C@@H](O)CC(=O)O[C@H]1C)C[C@H](O)[C@H]2C(=O)O` [Amphotericin B], the “growth AUC normalised to DMSO control” value was 0.988 (inactive).
As to `Cn1c(=O)c2c(ncn2CC(=O)O)n(C)c1=O` [Acefylline], the “growth AUC normalised to DMSO control” value was 1.01 (inactive).
Take `Cc1ccccc1C(OCCN(C)C)c1ccccc1` (stereo not given) [Orphenadrine hydrochloride]: the “growth AUC normalised to DMSO control” value was 0.958 (inactive).
The result for `O=C(Nc1ccc([N+](=O)[O-])cc1Cl)c1cc(Cl)ccc1O` [Niclosamide] reads 0.00688 (active); that for `COc1ccc(OC)c(C(O)CNC(=O)CN)c1` (stereo not given) [Midodrine hydrochloride], 1 (inactive).

The record behind these values is the supplement of paper PMC12350171.
